Test results published in PubChem BioAssay AID2540 (Sanford-Burnham Center for Chemical Genomics, 2010).
Among all 330,000 compounds or so, about 4,100 (1.2%) were called active. No stated cut-off is given here; in the data, active means inhibition above about 50%; inactive means the rest. The list comes from a sample in which actives are over-represented; it also holds similar structures and randomly drawn compounds.

Target: Sentrin-specific protease 8 (Homo sapiens) (UniProt Q96LD8)
Test: SENP8 protease inhibitors, primary screen, biochemical, luminescence (AID 2540)
Conditions: purified SENP8, Z-RLRGG-aminoluciferin cleavage, at 10 µM, stronger effect = higher value

Sentrin-specific protease 8 (Homo sapiens), sequence (Q96LD8 whole entry, looked up): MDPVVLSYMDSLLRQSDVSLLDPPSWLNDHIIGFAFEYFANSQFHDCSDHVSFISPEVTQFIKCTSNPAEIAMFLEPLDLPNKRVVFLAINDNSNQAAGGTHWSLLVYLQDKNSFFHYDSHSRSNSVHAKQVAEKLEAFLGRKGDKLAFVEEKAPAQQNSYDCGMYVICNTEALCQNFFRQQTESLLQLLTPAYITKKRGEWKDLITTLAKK

| Structure (SMILES) | inhibition |
| --- | --- |
| COc1ccccc1OCC(=O)O/N=C(\N)c1ccccn1 | -6.27% (inactive) |
| Cc1cnc(NC(=O)C2CCCC2)s1 | -0.598% (inactive) |
| O=C(Oc1ccc(-c2nc(-c3ccccn3)no2)cc1)c1ccccc1 | 97.3% (active) |
| CCN1C(=O)c2cccc3c(N)ccc1c23 | 83.8% (active) |
| COCCN(C(=O)CSCc1ccc(C)cc1)c1c(N)n(CC(C)C)c(=O)[nH]c1=O | -1.3% (inactive) |
| COc1ccccc1-c1nnc(-c2ccc(F)cc2)o1 | 24.5% (inactive) |
| CNc1nc(Nc2ccc(C)c(Cl)c2)nc(N)c1[N+](=O)[O-] | 96.8% (active) |
| CC(C)CCN(C(=O)c1csnn1)C(C(=O)NC1CCCC1)c1ccccc1 (configuration not stated) | -0.251% (inactive) |
| Cc1ccc(Nc2nc(C)cc(C)c2C(N)=O)cc1 | 5.13% (inactive) |
| COCC(C)NC(=O)COc1nncc2ccccc12 (configuration not stated) | -1.01% (inactive) |
| COc1ccc(OC)c(NC(=O)Cn2c(=O)oc3ccccc32)c1 | -1.75% (inactive) |
| O=C(c1ccco1)N1CCN(C(=S)Nc2cc(F)cc(F)c2)CC1 | 2.74% (inactive) |
| NC(=O)c1ccc(Nc2ccc3c(c2)CCC3)c([N+](=O)[O-])c1 | -12.7% (inactive) |
| CCOC(=O)C1CCCN(C(=O)COc2ccc(N(C)S(=O)(=O)c3ccc(C)cc3)cc2)C1 (configuration not stated) | -0.395% (inactive) |
| COc1cccc(/C=N\Nc2nncc(-c3ccccc3)n2)c1 | -14.9% (inactive) |
| COc1cc(/C=C2\Oc3ccc(C#Cc4ccc(O)cc4)cc3C2=O)cc(OC)c1 | 5.28% (inactive) |
| CCCCOc1ccc(-c2nnc(-c3ccco3)o2)cc1 | 64.8% (active) |
| O=C(COC(=O)c1ncc(Cl)c(Cl)c1Cl)NC1CCS(=O)(=O)C1 (configuration not stated) | -7.58% (inactive) |
| CC1(C)Cc2ccccc2-c2nnc(-c3cccc(O)c3)n21 | -5.27% (inactive) |
| O=C(NCCOc1ccccc1F)Nc1ccc(Br)cc1 | -3.32% (inactive) |
| Cc1ccc2cc(/C=N/Nc3ccc(C(=O)O)cc3)c(Cl)nc2c1 | -3.31% (inactive) |
| Cc1ccc(/C=N/NC(=O)c2cc3ccccc3cc2O)o1 | 55.8% (active) |
| CSCCC(NC(=O)COc1ccccc1)C(=O)OCCOc1ccc(Br)cc1 (configuration not stated) | -20.5% (inactive) |
| CC(C)CCN1CCN(C/C=C/c2ccco2)CC1CCO (configuration not stated) | 4.76% (inactive) |

| Structure (SMILES) | inhibition |
| --- | --- |
| CC(C)n1c(COc2ccccc2)nc2ccccc21 | -6.45% (inactive) |
| c1ccc(-n2nc3ccccc3n2)cc1 | -19.2% (inactive) |
| O=c1c2cc(-c3ccccc3)sc2nc2n1N=C(c1cccs1)CS2 | 57.5% (active) |
| O=C(COC(=O)c1cnc(Cl)c(Cl)c1)NCc1ccco1 | -1.98% (inactive) |
| N#Cc1ccc(OCc2nnc(-c3ccc([N+](=O)[O-])cc3)o2)cc1 | 7.85% (inactive) |
| O=C(c1ccc(F)cc1)n1cc(C(=S)N2CCOCC2)c2ccccc21 | -5.7% (inactive) |
| CCOc1ccc(C(=O)Nc2cccc(-c3ccc4nncn4n3)c2)cc1 | -9.4% (inactive) |
| CC(=O)NNc1cc(=O)c2c(=O)n(C)c(=O)n(C)c2[nH]1 | 5.83% (inactive) |
| CC1(C)CC(N(Cc2ccccc2)C(=O)Cc2ccccc2)CCO1 (configuration not stated) | -3.89% (inactive) |
| Cc1[nH]n(-c2ccc([N+](=O)[O-])cc2)c(=O)c1C=NCCN1CCN(C(=O)c2ccccc2F)CC1 | 64.8% (active) |
| COc1ccc(/C=C/c2noc(-c3ccccc3OC(C)=O)n2)cc1 | 88.3% (active) |
| O=C(O)/C=C/C(=O)NNc1ccc([N+](=O)[O-])cc1 | 69.3% (active) |
| Cc1[nH]n(-c2ccccc2)c(=O)c1N=Nc1ccccc1C(=O)N1CCCCC1 | -1.4% (inactive) |
| C#CCOCCOCCOCCNc1nc(N2CCN(C(=O)[C@H](CCCN=C(N)N)n3cc(C(N)[C@@H](C)CC)nn3)CC2)nc(N2CCN(C(=O)[C@H](CO)n3cc([C@@H](N)C(C)C)nn3)CC2)n1 (some centres not stated) | 5.69% (inactive) |
| CCOc1nnc(C)c2c(C)n(-c3cccc(Cl)c3)nc12 | 8.66% (inactive) |
| COc1cccc(NC(=O)COC(=O)/C=C/c2ccco2)c1 | -1.22% (inactive) |
| Oc1c(Cl)cc(Cl)c(Cl)c1Cc1c(O)c(Cl)cc(Cl)c1Cl | 28.5% (inactive) |
| COc1cccc(/C=C/c2ccc3ccccc3n2)c1OC(C)=O | 17.7% (inactive) |
| CCCCCc1ccc(-c2ccc(C(=O)O)cc2)nc1 | 92.4% (active) |
| COc1ccc(Nc2nc(-c3ccccc3)cs2)cc1 | 82.8% (active) |
| O=C(COC(=O)c1ccc2c(c1)OCCO2)NCc1ccccc1Cl | -14.4% (inactive) |
| Cc1cc(C)cc(-c2nnc(SCC(=O)NC3CC3)o2)c1 | -2.18% (inactive) |
| Cc1ccccc1NS(=O)(=O)CCCCC(Cl)(Cl)Cl | 7.88% (inactive) |
